Assay [1] can be described thus: inhibitors of TNFa-induced NFkB p65 translocation, primary screen, imaging, HUVEC, MLSMR starter and 10KST1 sets (AID 438;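 active means inhibition above 20% together with a positive visual image hit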;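 further: compound added about 3h40 before a 20 min TNFalpha stimulation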;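 on inhibition: signal is the nuclear over cytoplasmic p65 intensity ratio per well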). To be noted: HUVEC TNFa-induced p65 nuclear translocation; cell count: measured here: nuclei count (cytotoxicity indicator), at 2.08 µM; inhibition: at 2 µM, stronger effect = higher value, 0% TNFa-plus-vehicle, 100% no-TNFa wells.
A short description of assay [2]: inhibitors of mutant huntingtin aggregation, primary screen, imaging, exon1htt(103Q)mCFP cells, high-content imaging (AID 483;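 active means visual image review flags a hit and inhibition of aggregation exceeds 20%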;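 further: compound exposure lasted 3 days before fixation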;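 on nuclei count: percent of the per-plate median nuclei count of sample wells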). To be noted: exon1htt(103Q)mCFP cell line, aggregate imaging, at 2 µM; inhibition of aggregation: stronger effect = higher value; nuclei count: measured here: cell count, toxicity.
The nature of assay [3]: inhibitors of E-selectin induction by TNFa, primary screen, imaging, HUVEC, immunofluorescence, MLSMR starter and 10KST1 sets (AID 487).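 On inhibition: signal is fraction of cell area covered by stained E-selectin grains.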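 On nuclei count: 100% = median nuclei count of all wells on the same plate.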 To be noted: HUVEC TNFalpha-induced E-selectin immunofluorescence imaging, at 2 µM; inhibition: stronger effect = higher value; nuclei count: measured here: cell number, toxicity.
The target in assay [4] is Voltage-gated potassium channel subunit beta-2 (Rattus norvegicus) (UniProt P62483). The assay can be described thus: KvBeta enzyme negative modulators, primary screen, biochemical, NADPH fluorescence (AID 622;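 active means fluorescence slope higher than the sample average by over 3 SD, cut at about -0.22 in these data, passing the limit was not always enough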;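 further: slope of raw intensity against log time taken from 70 to 1610 s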). The conditions noted are these: recombinant KvBeta, 4-cyanobenzaldehyde reduction, at 10 µM, stronger effect = higher value.
Assay [5] shares this target. The assay can be described thus: KvBeta positive modulators, primary screen, biochemical, NADPH fluorescence (AID 623;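 active means NADPH fluorescence slope more negative than the mean of all samples by about 3 SD, 99.7% confidence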;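 further: fluorescence intensity change per second fitted from 20 to 320 s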). The conditions noted are these: Recombinant KvBeta, NADPH fluorescence decrease slope, 10 min; at 10 µM; stronger effect = lower value.
In assay [6] the target is Alpha-2C adrenergic receptor (Homo sapiens) (UniProt P18825). Put plainly: modulators of alpha2C/GIRK thallium flux, primary screen, cell-based, HEK293 alpha2C/GIRK1/2 (AID 624;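 active means fluorescence slope after compound addition differing from the mean of all screened samples at 99.7% confidence, in either direction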;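 further: slope of fluorescence ratio to pre-addition baseline per second over 15 to 24 s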). To be noted: thallium flux BTC fluorescence, at 10 µM, actives lie on both sides.
The nature of assay [7]: inhibitors of Sendai virus-induced IRF3 signaling, primary screen, TLR/RLR signaling modifier project, cell-based, Sendai virus stimulus, luciferase, 10K MLSCN set (AID 602276;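 active means inhibition at or above 50% at 10 µM; inactive means inhibition below 50%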;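 further: firefly luciferase from ISG56 promoter only with Renilla not read in this screen; 0% = Sendai virus plus DMSO and 100% = medium plus DMSO without virus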). The conditions noted are these: HEK293 RL24 IRF3 luciferase reporter, at 10 µM, stronger effect = higher value.
Assay [8] can be described thus: inhibitors of poly I:C-induced TLR3 signaling, primary screen, cell-based, poly I:C stimulus, luciferase, 10K MLSCN set (AID 602277;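 active means inhibition of the reporter signal at or above 50%; inactive means inhibition below 50%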). To be noted: HEK293-TLR3 RL24 IRF3 luciferase reporter, at 10 µM, stronger effect = higher value. In general terms: In a reporter assay the amount or activity of a reporter protein is the signal.

Active and inactive are the calls of the source.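 How the source made its calls, unless noted: active means visually confirmed hit in the image check and inhibition above 20%; inconclusive means visually confirmed hit but inhibition not above 20%; inactive means no visual hit in the image check.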

From PubChem BioAssay come the findings set out here.

Chain of Voltage-gated potassium channel subunit beta-2 (Rattus norvegicus) (P62483 whole entry, looked up): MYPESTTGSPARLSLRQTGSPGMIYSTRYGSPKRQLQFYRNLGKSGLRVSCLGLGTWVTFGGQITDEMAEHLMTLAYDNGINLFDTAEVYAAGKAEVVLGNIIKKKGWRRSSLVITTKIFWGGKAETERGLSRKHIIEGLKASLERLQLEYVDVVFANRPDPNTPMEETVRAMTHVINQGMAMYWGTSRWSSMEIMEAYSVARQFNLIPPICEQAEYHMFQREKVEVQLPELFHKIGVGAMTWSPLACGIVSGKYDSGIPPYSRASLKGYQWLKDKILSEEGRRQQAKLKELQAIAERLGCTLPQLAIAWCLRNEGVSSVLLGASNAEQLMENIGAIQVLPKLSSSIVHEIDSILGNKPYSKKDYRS
Chain of Alpha-2C adrenergic receptor (Homo sapiens) (P18825 whole entry, looked up): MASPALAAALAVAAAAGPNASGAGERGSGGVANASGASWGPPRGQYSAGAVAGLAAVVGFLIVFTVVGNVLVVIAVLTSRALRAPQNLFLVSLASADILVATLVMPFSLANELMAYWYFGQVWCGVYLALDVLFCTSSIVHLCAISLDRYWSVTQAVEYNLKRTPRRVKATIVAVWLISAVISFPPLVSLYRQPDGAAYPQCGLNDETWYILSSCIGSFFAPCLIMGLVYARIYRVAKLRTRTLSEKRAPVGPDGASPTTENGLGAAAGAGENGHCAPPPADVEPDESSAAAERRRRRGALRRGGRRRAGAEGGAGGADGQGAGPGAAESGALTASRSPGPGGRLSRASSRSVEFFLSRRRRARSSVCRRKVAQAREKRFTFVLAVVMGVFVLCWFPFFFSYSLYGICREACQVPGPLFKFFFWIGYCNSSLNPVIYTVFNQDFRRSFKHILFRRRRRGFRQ

Consider `O=C(Nc1ccc2c(c1)OCCO2)C1CCCN(S(=O)(=O)c2cnc[nH]2)C1` (centres undefined), for which the cell count in assay [1] amounted to 628. Moreover, the inhibition (as a rule, the change of the read-out against control, counted positive when it falls) in assay [1] is 4.1% (inactive); in assay [3], -29.5% (inactive); in assay [7], -16.1% (inactive); in assay [8], -6.55% (inactive). The inhibition of aggregation in assay [2] was -8% (inactive). Besides, the nuclei count is 102% in assay [2] and 114% in assay [3]. In assay [4], the fluorescence slope is -0.563 (inactive). In addition, the NADPH fluorescence slope in assay [5] is -4.5e-07 (inactive). The slope in assay [6] is 0.00662 (inactive).
As for `COC(=O)Nc1nnc(CCc2ccccc2)s1`, in assay [1], the cell count was found to be 547. Further, the inhibition in assay [1] was 3.2% (inactive); in assay [3], -51.8% (inactive); in assay [7], 12.3% (inactive); in assay [8], 2.62% (inactive). The inhibition of aggregation in assay [2] is 2.7% (inactive). Moreover, the values for the nuclei count in assay [2] and in assay [3] were 107% and 113%, respectively. The fluorescence slope in assay [4] was -0.509 (inactive). Besides, the NADPH fluorescence slope in assay [5] is -4.7e-05 (inactive). For the same compound, the slope in assay [6] is 0.00467 (inactive).
As to `COc1ccc(Br)cc1S(=O)(=O)N1CC(C)OC(C)C1` (centres undefined), the cell count in assay [1] is 359. The inhibition in assay [1] is 2.8% (inactive); in assay [3], -42.7% (inactive); in assay [7], -2.27% (inactive); in assay [8], 9.82% (inactive). Also, in assay [2], the inhibition of aggregation is -12.3% (inactive). The nuclei count turned out to be 94% in assay [2] and 104% in assay [3]. Moreover, the fluorescence slope in assay [4] was -0.429 (inactive). The NADPH fluorescence slope in assay [5] was 3.8e-05 (inactive). For the same compound, the slope in assay [6] is 0.0065 (inactive).
With `O=C1N2c3ccccc3CCc3cccc(c32)C1(O)C(F)(F)F` (centres undefined), in assay [1], the cell count was 747. In addition, the inhibition in assay [1] is 4.7% (inactive); in assay [3] it was -28% (inactive); in assay [7], 17.9% (inactive); in assay [8] it was 12.7% (inactive). The inhibition of aggregation in assay [2] is 0.2% (inactive). Besides, the nuclei count in assay [2] was 82.6%; in assay [3] it was 86.8%. In assay [4], the fluorescence slope was -0.641 (inactive). Further, in assay [5], the NADPH fluorescence slope is 1.4e-06 (inactive). For the same compound, the slope in assay [6] is 0.00675 (inactive).
Turning to `CC(=O)N1CCN=C1SCc1ccc(Br)cc1`, in assay [1], the cell count stood at 442. For the same compound, the inhibition in assay [1] is 14.5% (inactive); in assay [3] it was 39.5% (inactive); in assay [7], -0.301% (inactive); in assay [8], 22.3% (inactive). The inhibition of aggregation in assay [2] is 15.2% (inactive). For the same compound, the results for the nuclei count in assay [2] and in assay [3] were 95.1% and 98.6%, respectively. Also, the fluorescence slope in assay [4] is -0.632 (inactive). Besides, the NADPH fluorescence slope in assay [5] was -9.6e-06 (inactive). Also, in assay [6], the slope is 0.00733 (inactive).
As for `Cn1c(=O)c2c(nc(NCCCO)n2C/C=C/c2ccccc2)n(C)c1=O`, in assay [1], the cell count came to 401. For the same compound, the inhibition was -1.8% (inactive) in assay [1], -45.2% (inactive) in assay [3], 22.3% (inactive) in assay [7] and 34.2% (inactive) in assay [8]. The inhibition of aggregation in assay [2] is 1.8% (inactive). The nuclei count in assay [2] came out at 112%; in assay [3] it was 153%. Also, in assay [4], the fluorescence slope was -0.336 (inactive). In addition, the NADPH fluorescence slope in assay [5] was 9.8e-06 (inactive). The slope in assay [6] was 0.004 (inactive).
Take `CCOC(=O)C(C)Sc1nnc(Cc2cc(=O)[nH]c(=O)[nH]2)n1-c1ccc(Cl)cc1` (centres undefined): the cell count in assay [1] amounted to 817. Besides, the inhibition was -6.8% (inactive) in assay [1], -37.1% (inactive) in assay [3], 15.5% (inactive) in assay [7] and 12% (inactive) in assay [8]. In addition, in assay [2], the inhibition of aggregation was 4.6% (inactive). Besides, the nuclei count in assay [2] came out at 107%; in assay [3], 99.1%. Also, the fluorescence slope in assay [4] is -0.615 (inactive). Besides, the NADPH fluorescence slope in assay [5] was 5.1e-06 (inactive). Besides, the slope in assay [6] was 0.00534 (inactive).
Regarding `CC1NC2(C(=O)N(Cc3ccccc3)c3ccccc32)C2C(=O)N(c3ccccc3)C(=O)C12` (centres undefined), the cell count in assay [1] is 643. In addition, the inhibition in assay [1] was -5.3% (inactive); in assay [3], -33.8% (inactive); in assay [7] it was 4.63% (inactive); in assay [8], 26% (inactive). Further, the inhibition of aggregation in assay [2] was 2.9% (inactive). Further, the nuclei count in assay [2] came out at 113%; in assay [3] it was 109%. The fluorescence slope in assay [4] is -0.567 (inactive). Also, in assay [5], the NADPH fluorescence slope was -5.5e-05 (inactive). For the same compound, the slope in assay [6] is 0.0066 (inactive).
As for `CCC(C)(C(=O)NC1CCCCC1)N(Cc1ccco1)C(=O)c1ccc2c(c1)OCO2` (centres undefined), the cell count in assay [1] turned out to be 593. Also, the inhibition in assay [1] is -9.3% (inactive); in assay [3], 25.6% (inactive); in assay [7], 21.1% (inactive); in assay [8], 49.5% (inactive). Besides, the inhibition of aggregation in assay [2] was -2.7% (inactive). Also, the nuclei count in assay [2] is 80.7%; in assay [3] it was 95.5%. Besides, in assay [4], the fluorescence slope is -0.423 (inactive). Moreover, the NADPH fluorescence slope in assay [5] is -7.4e-06 (inactive). Besides, the slope in assay [6] was 0.00563 (inactive).
Consider `Cc1c(NC(=O)C(C)OC(=O)c2cc3c4ccccc4n(C)c3s2)c(=O)n(-c2ccccc2)n1C` (centres undefined), for which the cell count in assay [1] came to 405. For the same compound, the inhibition was -1.3% (inactive) in assay [1], -1.3% (inactive) in assay [3], 25.6% (inactive) in assay [7] and 34.4% (inactive) in assay [8]. For the same compound, the inhibition of aggregation in assay [2] is -35.1% (inactive). Further, the nuclei count in assay [2] turned out to be 67.6%; in assay [3], 107%. The fluorescence slope in assay [4] was -0.481 (inactive). Also, the NADPH fluorescence slope in assay [5] is -3.8e-06 (inactive). For the same compound, the slope in assay [6] is 0.0038 (inactive).
On to `O=C(Nc1ccc(S(=O)(=O)Nc2ccc(Cl)cc2)cc1)C1CCCO1` (centres undefined), for which, in assay [1], the cell count came out at 629. Also, the inhibition in assay [1] is -6.5% (inactive); in assay [3], 7.3% (inactive); in assay [7], 14.5% (inactive); in assay [8] it was -12.8% (inactive). In assay [2], the inhibition of aggregation is 3.9% (inactive). Moreover, the nuclei count in assay [2] came out at 104%; in assay [3], 101%. Also, the fluorescence slope in assay [4] was -0.415 (inactive). The NADPH fluorescence slope in assay [5] was -4.8e-05 (inactive). Further, the slope in assay [6] is 0.0052 (inactive).
For `CCOc1ccc(OCc2cccc(C(=O)N3CCCC3)c2)cc1`, the cell count in assay [1] is 488. In addition, the inhibition in assay [1] is 0% (inactive); in assay [3] it was 3.3% (inactive); in assay [7], -43% (inactive); in assay [8], -105% (inactive). Besides, the inhibition of aggregation in assay [2] is -4.9% (inactive). Further, the nuclei count stood at 103% in assay [2] and 106% in assay [3]. Moreover, in assay [4], the fluorescence slope is -0.423 (inactive). The NADPH fluorescence slope in assay [5] is -3.1e-05 (inactive). In assay [6], the slope was 0.00502 (inactive).
`CCC1CCCCN1C(=O)Cn1c(C(=O)OC)cc2sc(Cl)cc21` (centres undefined): in assay [1], the cell count amounted to 505. Further, the inhibition in assay [1] is -11.3% (inactive); in assay [3], 7.9% (inactive); in assay [7], 9.78% (inactive); in assay [8], 34.6% (inactive). Besides, in assay [2], the inhibition of aggregation is -19.4% (inactive). The nuclei count stood at 107% in assay [2] and 94.4% in assay [3]. Besides, the fluorescence slope in assay [4] is -0.388 (inactive). Besides, in assay [5], the NADPH fluorescence slope is -2e-05 (inactive). The slope in assay [6] is 0.00448 (inactive).
For the compound `COC(=O)c1cc(S(=O)(=O)N2CCC(C)CC2)ccc1F`, the cell count in assay [1] is 552. Besides, the inhibition was -17% (inactive) in assay [1], -24.3% (inactive) in assay [3], 15.3% (inactive) in assay [7] and 29.4% (inactive) in assay [8]. The inhibition of aggregation in assay [2] is -56.8% (inactive). For the same compound, the nuclei count is 112% in assay [2] and 104% in assay [3]. Also, the fluorescence slope in assay [4] is -0.452 (inactive). Besides, in assay [5], the NADPH fluorescence slope is -0.000117 (inactive). Moreover, in assay [6], the slope is 0.00608 (inactive).
